106 compounds from PubChem BioAssay AID2289 (National Center for Advancing Translational Sciences (NCATS), 2010) can be followed below.

Among all 340,000 compounds or so, about 3,300 (0.97%) were called active. Roughly 9% stayed inconclusive and do not appear here. Calls come from the whole dose curve; as a rule, active = well fitted inhibition curve with a large enough effect; inconclusive = small, poorly fitted or top-dose-only effect, or effect the other way; inactive = flat fitted curve, though single readings scatter. This is one part of the list.
Potency is the fitted concentration of half-maximal effect.

This assay can be described thus: qHTS Assay for Modulators of miRNAs and/or Inhibitors of miR-21. Note: nearly all actives have a fitted effect of over 55% in size. The conditions noted are these: HeLa miR-21-FLuc reporter, luciferase luminescence, 48 h; actives lower the signal. In short, it runs like this:
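HeLa miR-21-FLuc reporter line, endogenous miR-21; 2000 cells/well in DMEM/10% FBS; compound titration up to ~40uM final, 48 h, 37 degree Celsius; luciferase detection reagent, 15 min lysis, CCD luminescence.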
With `O=C(CSc1cccs1)Nc1cccc2ccccc12`, the Potency was 10.4 µM (active).

For the compound `Cc1cccc(-n2ncc3c(NC4CCCCC4)ncnc32)c1`, the Potency was 0.414 µM (active).

Take `CCOC(=O)c1sc(=N)n(-c2ccc(OC)cc2)c1C`: the Potency was 7.36 µM (active).

As for `O=C(c1ccc(F)cc1)N1CCC(n2nnc3ccccc32)CC1`, the Potency is 5.85 µM (active).

For `CSc1n[nH]c(-c2ccc(C(F)(F)F)cc2)n1`, the Potency is 7.36 µM (active).

For `CC(C)OC(=O)CSc1nc(N)c(C#N)cc1C#N`, the Potency is 5.85 µM (active).

`O=C(Nc1ccc(-c2nc3ccccc3s2)c(O)c1)C1=COCCO1`: the Potency was 0.261 µM (active).

As for `CCCCOC(=O)Nc1ccc(N2CCOCC2)cc1`, the Potency is 7.36 µM (active).

On to `COc1ccc(CNC(=O)CSCc2ccccc2Cl)cc1`, for which the Potency is 13.1 µM (active).

In the case of `COc1ccc2oc(C(=O)NC3CCCCC3)c(C)c2c1`, the Potency is 2.93 µM (active).

`O=C(CSc1ccccc1)NCCc1ccccc1`: the Potency is 14.7 µM (active).

In the case of `Clc1ccc(-n2ncc3c(N4CCCC4)ncnc32)cc1`, the Potency was 0.0656 µM (active).

`C/C(=N\NC(=O)c1nn(C)c(C)c1Br)c1cccc(NC(=O)c2ccoc2C)c1`: the Potency is 3.69 µM (active).

As to `CC(C)Sc1ncnc2c1cnn2-c1ccccc1`, the Potency was 2.61 µM (active).

For the compound `Cc1cc(Cl)c2oc(C(=O)N3CCN(c4cccc(C)n4)CC3)c(C)c2c1`, the Potency is 4.65 µM (active).

Consider `CC(NC(=O)c1cc(COc2ccccc2)on1)c1nccs1` (stereo unspecified), for which the Potency is 2.07 µM (active).

As to `Cc1cccc(OCCCn2c(=O)sc3ccccc32)c1`, the Potency is 14.7 µM (active).

Regarding `COc1ccc(CCN2CCCC(CN(C)C(=O)c3ccoc3)C2)cc1` (stereo unspecified), the Potency is 6.56 µM (active).

As for `CCSc1cc(C)nc2c(-c3ccccc3)cnn12`, the Potency is 0.656 µM (active).

As to `CC(=O)Nc1ccc2nc(-c3cccs3)[nH]c2c1`, the Potency is 9.27 µM (active).

As to `NC(=O)c1ccccc1N/C=C/C(=O)c1cccs1`, the Potency is 0.521 µM (active).

In the case of `O=c1c2ccccc2nc(-c2ccccc2)n1Cc1ccccc1`, the Potency is 14.7 µM (active).

Turning to `Cn1ncc2c(Nc3ccc4ccccc4c3)ncnc21`, the Potency was 4.65 µM (active).

In the case of `CCn1c(-c2ccc(F)cc2)cnc1SCC(=O)N1CCc2ccccc21`, the Potency is 11.7 µM (active).

With `COc1ccc2oc(=N)c(C(=O)Nc3ccccc3Cl)cc2c1`, the Potency was 0.414 µM (active).

With `CC(=O)c1c(C)nc(Nc2nc3ccccc3s2)nc1C`, the Potency is 0.736 µM (active).

For the compound `N#Cc1ccccc1CSc1nc2ccsc2c(=O)n1Cc1ccccn1`, the Potency was 16.5 µM (active).

As for `COc1ccc2nc(SCc3cccc(C)c3)nc(C)c2c1`, the Potency is 7.36 µM (active).

As for `Cc1ccc(C(=O)COC(=O)c2cccs2)cc1`, the Potency is 3.29 µM (active).

On to `Cc1snc(SCC(=O)c2ccc(F)cc2)c1C#N`, for which the Potency is 4.65 µM (active).

Consider `CC(C)C(=O)OCC(=O)Nc1ccc(N=Nc2ccccc2)cc1`, for which the Potency is 1.85 µM (active).

Regarding `N/C(=N\OC(=O)CSc1ccccc1)c1ccncc1`, the Potency is 14.7 µM (active).

As to `COc1ccc(N2C(=O)c3ccccc3NC2c2ccc(OC)c(Cn3nnc4ccccc43)c2)cc1` (stereo unspecified), the Potency was 5.21 µM (active).

For the compound `COc1ccc(/C(C)=N/Nc2cccc(C(=O)O)c2)cc1OC`, the Potency was 10.4 µM (active).

With `Cc1ccc(/C=C(\C#N)C(=O)Nc2cccc(Cl)c2)o1`, the Potency was 1.47 µM (active).

In the case of `CCOC(=O)C1(Cc2ccccc2)CCCN(C(=O)c2cnn(CC)c2)C1` (stereo unspecified), the Potency is 9.27 µM (active).

With `Cc1ccc(-n2ncc3c(NC4CCCCC4)ncnc32)cc1`, the Potency was 0.521 µM (active).

As for `COc1ccc(C(=O)OCCc2ccc(O)cc2)cc1`, the Potency is 6.56 µM (active).

As for `C/C(=N\NC(=O)c1nn(C)c(C)c1Br)c1cccc(NC(=O)c2ccc(F)cc2)c1`, the Potency was 1.85 µM (active).

Take `CC(=O)c1ccc(NC(=O)c2ccc(C)c(Br)c2)cc1`: the Potency was 0.826 µM (active).

Turning to `Cc1ccccc1C(=O)OCc1cc(=O)n2nc(C(C)C)sc2n1`, the Potency is 2.33 µM (active).

For the compound `CC1SCC(NC(=O)c2ccc(Cl)cc2)CS1` (stereo unspecified), the Potency is 16.5 µM (active).

For `CN1CCc2c(sc(/N=C/c3cc(Cl)ccc3O)c2C#N)C1`, the Potency was 6.56 µM (active).

On to `CC1(C)CC(=O)c2cnc(N3CCc4ccccc43)nc2C1`, for which the Potency is 1.85 µM (active).

Turning to `COc1cc(Cl)ccc1OCc1cc(C(=O)N(C)CCc2cnn(C)c2)no1`, the Potency was 5.85 µM (active).

For `Cc1ccc(C(=O)Nc2cc3c(cc2Cl)OCCCO3)cc1`, the Potency is 1.31 µM (active).

On to `O=C(c1ccc(-c2cc(Cl)ccc2Cl)o1)N1CCOCC1`, for which the Potency is 18.5 µM (active).

Regarding `Cc1cccc(CCNC(=O)c2ccc3c(c2)nc2n3CCOC2)c1`, the Potency was 3.29 µM (active).

Take `O=c1oc2ccccc2cc1NCc1ccccc1O`: the Potency was 10.4 µM (active).

As to `COC(=O)c1c(-c2cccs2)csc1NC(=O)COc1ccccc1`, the Potency was 7.36 µM (active).

On to `Cc1nc2sc(-c3ccccc3)cc2c(=O)n1/N=C/N(C)C`, for which the Potency is 3.29 µM (active).

Consider `COC(=O)c1ccc(N2OC3(C)C=CC2CC3)cc1` (stereo unspecified), for which the Potency is 13.1 µM (active).

For `O=c1oc2ccccc2cc1-c1ccc(O)cc1`, the Potency was 4.65 µM (active).

For the compound `Cc1ccc(C2=N/C(=C/N3CCOCC3)C(=O)O2)cc1`, the Potency was 6.56 µM (active).

As to `CCC(=O)N1CCC(c2ccc(OC)cc2)=N1`, the Potency was 13.1 µM (active).

`CC(C)(C)Nc1nc(-c2ccc3c(c2)CCN3C(=O)C2CC2)cs1`: the Potency is 1.47 µM (active).

As for `CN1CCN(c2ccc(NC(=O)c3cc4ccccc4o3)cc2)CC1`, the Potency was 0.927 µM (active).

`O=C(COc1ccccc1Cl)Nc1ccccc1C(=O)N1CCCCC1`: the Potency was 6.56 µM (active).

On to `COc1ccc(C(=O)/C=C/Nc2ccc(C)cn2)cc1OC`, for which the Potency was 1.65 µM (active).

Consider `Cc1cc(/C=C\c2ccccc2)nc2ccccc12`, for which the Potency was 7.36 µM (active).

In the case of `CCCc1ccc(OCc2ccc(C(=O)OC)o2)c(OC)c1`, the Potency was 7.36 µM (active).

For the compound `O=C(Nc1ccn(Cc2ccccc2)n1)c1n[nH]c([N+](=O)[O-])c1Cl`, the Potency was 2.07 µM (active).

Turning to `O=C(N/N=C/c1cn(-c2ccccc2)nc1-c1cc2ccccc2o1)c1ccccc1Br`, the Potency is 0.927 µM (active).

As to `COc1ccccc1C(=O)N=c1sc2c(C)ccc(OC)c2n1C`, the Potency was 3.69 µM (active).

Regarding `CCOc1ccc2c(c1)c(N=Nc1cccc(C(=O)O)c1)c(O)n2C`, the Potency is 6.56 µM (active).

As for `Cc1ccc(SCC(=O)c2ccc[nH]2)cc1`, the Potency was 13.1 µM (active).

Regarding `COc1ccc2nc3sc(C(=O)NCc4cccs4)c(N)c3cc2c1`, the Potency is 1.31 µM (active).

For the compound `Cc1ccc(/C(N)=N/OC(=O)c2ccc(C)cc2Cl)cc1`, the Potency was 0.261 µM (active).

On to `CCOC(=O)C1CCCN(C(=O)CCc2nnc(-c3ccc(C(C)=O)s3)o2)C1` (stereo unspecified), for which the Potency was 3.29 µM (active).

Consider `O=c1[nH]n(CC2COC3(CCCCC3)O2)c(=O)c2ccccc12` (stereo unspecified), for which the Potency is 16.5 µM (active).

With `CC1CCCN(c2ccc(C(=O)NCc3cccs3)cn2)C1` (stereo unspecified), the Potency is 6.56 µM (active).

In the case of `COC(=O)c1ccc(COc2ccc(C)c(C)c2)o1`, the Potency was 14.7 µM (active).

For `c1ccc(CCc2nc3ccccc3[nH]2)cc1`, the Potency was 9.27 µM (active).

As to `O=C(/C=C/c1cccc2ccccc12)N1CCOCC1`, the Potency is 6.56 µM (active).

As for `Cc1nn(CC(=O)Nc2ccccc2C(F)(F)F)c(=O)c2cccn12`, the Potency is 16.5 µM (active).

Regarding `CCCCNC(=O)c1cc(-c2ccc(F)cc2)on1`, the Potency is 3.29 µM (active).

For `Cc1cccc(CCNc2nc3ccc(C)cc3n3cnnc23)c1`, the Potency was 16.5 µM (active).

`Cc1nc(-c2ccc(Cl)cc2)sc1C(=O)O`: the Potency was 11.7 µM (active).

Turning to `C/C(=N\OCc1cccc(C(=O)O)c1)c1ccc(Cl)cc1`, the Potency is 0.0414 µM (active).

On to `COc1ccc(-c2nc3c4ccccc4ccn3c2CN2CCOCC2)cc1OC`, for which the Potency is 6.56 µM (active).

On to `CCn1c(O)c(/C=C2\C=Nc3ccccc32)sc1=Nc1ccccc1`, for which the Potency was 7.36 µM (active).

Regarding `Fc1ccccc1NC(=S)N/N=C/c1ccccc1Br`, the Potency is 4.65 µM (active).

Regarding `COc1ccc(-c2cn3ccccc3n2)cc1[N+](=O)[O-]`, the Potency was 2.33 µM (active).

For the compound `Cc1cccnc1Nc1nc(-c2ccc(O)cc2O)cs1`, the Potency is 5.21 µM (active).

`COc1ccccc1-c1ccc(NC2CCCCC2)nn1`: the Potency is 7.36 µM (active).

As for `O=C(c1ccc(F)cc1)N1CCC(c2ccccc2)C1` (stereo unspecified), the Potency was 7.36 µM (active).

With `CCN1CCC2(CC1)Oc1c(OC)cccc1C1CC(c3cccnc3)=NN12` (stereo unspecified), the Potency was 11.7 µM (active).

For `Cc1ccc(-n2nnc(-c3nsc(NC(=O)c4ccccc4)n3)c2C)cc1`, the Potency was 5.21 µM (active).

Take `CSc1ccccc1OCc1cc(C(=O)NCc2cccc(C)n2)no1`: the Potency is 7.36 µM (active).

In the case of `Cc1ccsc1C(=O)NNC(=O)C1C2C=CC(C2)C1C(=O)O` (stereo unspecified), the Potency is 0.826 µM (active).

With `COc1ccc(-c2noc(-c3cccc(OC)c3OC)n2)cc1OC`, the Potency is 2.93 µM (active).

Take `CC(=O)Nc1cccc(C(=O)N/N=C/c2ccccc2F)c1`: the Potency was 2.07 µM (active).

As to `Cc1cccc(-n2cnc3cc(C(=O)N4CCCCC4)ccc32)c1`, the Potency is 9.27 µM (active).

As for `CCCOc1ccc(-c2nc(N3CCN(C)CC3)c3ccccc3n2)cc1`, the Potency is 2.93 µM (active).

For `N#Cc1nc(/C=C/c2ccccc2)oc1NCCCN1CCOCC1`, the Potency was 10.4 µM (active).

Regarding `O=c1oc2ccccc2cc1-c1nc(-c2cccs2)no1`, the Potency was 1.17 µM (active).

In the case of `C=CCn1c(SCC(=O)Nc2ccc(-c3nc4ccc(C)cc4s3)cc2)nnc1-c1ccccc1`, the Potency was 1.17 µM (active).

Regarding `N/C(=N\NC(=O)Nc1ccc(Cl)cc1)c1ccccn1`, the Potency was 3.29 µM (active).

`O=C(Cc1cccs1)NCc1cc(Cl)cc(Cl)c1`: the Potency is 14.7 µM (active).

As for `Cc1cccc(N(CC(=O)Nc2ccc(-c3nc4ccc(C)cc4s3)cc2)S(C)(=O)=O)c1`, the Potency is 4.14 µM (active).

Consider `COC(=O)c1sc(-c2ccc(C(C)(C)C)cc2)cc1NC(=O)CCC(=O)O`, for which the Potency is 5.21 µM (active).

As to `Cc1ccc(NC(=O)Nc2ccc3c(c2)nc(C)n3C)cc1C`, the Potency is 1.17 µM (active).

In the case of `O=C(Nc1ccc(Cl)cn1)c1ccc2c(Cl)c3c(nc2c1)CCC3`, the Potency was 0.185 µM (active).

With `COc1ccc(C(=O)Nc2nnc(SCC(=O)Nc3ccc(NC(C)=O)cc3)s2)c(OC)c1`, the Potency is 0.0656 µM (active).

Consider `CCOC(=O)/C(C#N)=C/c1ccc(-c2ccccc2)o1`, for which the Potency was 18.5 µM (active).

With `C=CCn1c(C)csc1=Nc1ccc(C(C)=O)cc1`, the Potency is 10.4 µM (active).
